{"source": "PubChem BioAssay AID602454", "about": "(National Center for Advancing Translational Sciences (NCATS), 2012)", "note": "Inconclusive results are not listed. Calls of active or inactive are those of the source. How the calls were made is not given here.", "data": [{"assay": "qHTS Assay for Inhibitors of Influenza NS1 Protein Function: Viral Replication TCID50", "conditions": "Influenza virus replication in cells, at 10 µM, stronger effect = lower value", "description": "(§1) Influenza is a world-wide public health problem and emerging forms of the virus have the potential to cause a pandemic of equal or greater magnitude to the outbreaks recorded in 1918, 1957 or 1968. Vaccine development is proceeding and there also exist two classes of anti-influenza compounds. However these therapeutic modalities are neither fully effective nor widely enough available to fulfill global needs. In addition their potential usefulness against newly emergent strains is not known. Efforts are needed to develop novel agents against influenza virus, including broad-spectrum agents. Identification of small molecules that inhibit NS1 function either directly or by interfering with specific cellular pathways may be a key to increasing our defense against the virus.\n(§2) We have miniaturized and optimized a cell based assay in which NS1 from influenza A is expressed in the budding yeast S. cerevisiae. NS1 is a multi-functional protein that counters the host innate immune response and facilitates viral versus cellular gene expression. Expression of NS1 causes a pronounced slow growth phenotype in yeast due to its intrinsic molecular activities. Small molecules that suppress the slow growth phenotype can be identified by a straightforward growth recovery assay using optical density (OD) as the measurement. The same yeast strain not expressing NS1 was used as positive control in the yeast growth recovery assay.\n(§3) Hits resulting from the primary screen and other follow-up screens, were tested in two concentrations in this viral replication assay.\n(§4) NIH Chemical Genomics Center [NCGC]\n(§5) NIH Molecular Libraries Probe Centers Network [MLPCN]\n(§6) Assay Submitter (PI): Daniel Engel, University of Virgina\n(§7) Cell monolayers were infected at an m.o.i. of 0.1 for 48 h in the presence or absence of the compound, which was added at the beginning of infection. Virus titres were determined by TCID50 analysis (Reed, L. J. & Muench, H. (1938). A simple method of estimating fifty per cent endpoints. Am J Epidemiol 27, 493-497)", "values": [{"smiles": "COc1ccc(-c2ccnc3c2c(C)nn3-c2ccc(F)cc2)cc1OC", "viral titer (log10 TCID50)": "8.66 (active)"}, {"smiles": "COc1cc(-c2c(C#N)c(N)nc3c2c(C)nn3-c2ccc(C)cc2)cc(OC)c1OC", "viral titer (log10 TCID50)": "8.66 (active)"}, {"smiles": "COc1cc(-c2c(C#N)c(N)nc3c2c(C)nn3-c2ccc(C)c(C)c2)cc(OC)c1OC", "viral titer (log10 TCID50)": "9 (active)"}, {"smiles": "COc1cc(-c2c3c(C)nn(-c4ccccc4)c3nc3[nH]c(=O)[nH]c(=O)c23)cc(OC)c1O", "viral titer (log10 TCID50)": "8.33 (active)"}, {"smiles": "COc1cc(-c2c(C(=O)O)cnc3c2c(C)nn3-c2ccc(F)cc2)ccc1O", "viral titer (log10 TCID50)": "8.5 (active)"}, {"smiles": "COc1ccc(-c2ccnc3c2c(C)nn3-c2ccc(F)cc2)cc1", "viral titer (log10 TCID50)": "8.33 (active)"}, {"smiles": "COc1cc(-c2ccnc3c2c(C)nn3-c2cccc(F)c2)ccc1O", "viral titer (log10 TCID50)": "9 (active)"}, {"smiles": "CCOc1cc(-c2c(C#N)c(=O)[nH]c3c2c(C)nn3-c2ccc(F)cc2)ccc1O", "viral titer (log10 TCID50)": "8.66 (active)"}, {"smiles": "COc1cc(-c2c3c(C)nn(-c4ccccc4)c3nc3[nH]c(=O)[nH]c(=O)c23)ccc1O", "viral titer (log10 TCID50)": "8.66 (active)"}, {"smiles": "COc1cc(-c2c(C#N)c(=O)[nH]c3c2c(C)nn3-c2ccccc2)cc(OC)c1OC", "viral titer (log10 TCID50)": "7.66 (active)"}]}, {"assay": "qHTS Assay for Inhibitors of Influenza NS1 Protein Function: Viral Replication TCID50", "conditions": "Influenza virus replication in cells, viral titer, at 5 µM, stronger effect = lower value", "description": "as §1, §2, §3, §4, §5, §6, §7", "values": [{"smiles": "COc1ccc(-c2ccnc3c2c(C)nn3-c2ccc(F)cc2)cc1OC", "viral titer (log10 TCID50)": 9}, {"smiles": "COc1cc(-c2c(C#N)c(N)nc3c2c(C)nn3-c2ccc(C)cc2)cc(OC)c1OC", "viral titer (log10 TCID50)": 9}, {"smiles": "COc1cc(-c2c(C#N)c(N)nc3c2c(C)nn3-c2ccc(C)c(C)c2)cc(OC)c1OC", "viral titer (log10 TCID50)": 9}, {"smiles": "COc1cc(-c2c3c(C)nn(-c4ccccc4)c3nc3[nH]c(=O)[nH]c(=O)c23)cc(OC)c1O", "viral titer (log10 TCID50)": 8.66}, {"smiles": "COc1cc(-c2c(C(=O)O)cnc3c2c(C)nn3-c2ccc(F)cc2)ccc1O", "viral titer (log10 TCID50)": 8.88}, {"smiles": "COc1ccc(-c2ccnc3c2c(C)nn3-c2ccc(F)cc2)cc1", "viral titer (log10 TCID50)": 9}, {"smiles": "COc1cc(-c2ccnc3c2c(C)nn3-c2cccc(F)c2)ccc1O", "viral titer (log10 TCID50)": 9}, {"smiles": "CCOc1cc(-c2c(C#N)c(=O)[nH]c3c2c(C)nn3-c2ccc(F)cc2)ccc1O", "viral titer (log10 TCID50)": 9}, {"smiles": "COc1cc(-c2c3c(C)nn(-c4ccccc4)c3nc3[nH]c(=O)[nH]c(=O)c23)ccc1O", "viral titer (log10 TCID50)": 8.66}, {"smiles": "COc1cc(-c2c(C#N)c(=O)[nH]c3c2c(C)nn3-c2ccccc2)cc(OC)c1OC", "viral titer (log10 TCID50)": 8.5}]}]}
